# Experimental data as given in PubChem BioAssay (NCATS).
# Results filed as inconclusive are left out. Where a call stands in place of a potency, no number is given. Unmarked numbers belong to inactive results. Calls of active or inactive are those of the source. The call rests on the fitted dose curve; in most records, active means well fitted curve in the direction sought with a large enough effect; inconclusive means small, poorly fitted or top-dose-only effect, or another doubt; inactive means no such curve, though single readings can be large; an effect the other way counts as inactive or inconclusive.
# What was measured:
# [1] = qHTS of pediatric cancer cell lines to identify multiple opportunities for drug repurposing: Primary screen for SK-N-MC cells (AID 1347093); further: potency means the concentration at half of the fitted maximal effect
# How it was run: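 Metabolically active cells were quantified by ATP-dependent luminescence (CellTiter-Glo, 15 min at room temperature) following 48 h treatment. Cells had been plated at 500-1,000 per well and settled for 5 h beforehand.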
# [2] = qHTS of pediatric cancer cell lines to identify multiple opportunities for drug repurposing: Primary screen for BT-37 cells (AID 1347094); further: series mostly up to about 57 µM
# How it was run: (§1)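 Following a 5-hour attachment period, cells at 500-1,000/well received compounds and were cultured for 48 hours. CellTiter-Glo was added and luminescence read to estimate viable, metabolically active cells.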
# [3] = qHTS of pediatric cancer cell lines to identify multiple opportunities for drug repurposing: Primary screen for NB-EBc1 cells (AID 1347095)
# How it was run: as §1
# [4] = qHTS of pediatric cancer cell lines to identify multiple opportunities for drug repurposing: Primary screen for U-2 OS cells (AID 1347096); further: nearly all actives have a fitted effect of over 50% in size
# How it was run: (§2)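 Cells (500-1,000/well) in growth media were settled 5 h at 37 degrees C, then given compounds for 48 h. Viability was read as CellTiter-Glo luminescence. Primary runs used MIPE at 11 points (0.78 nM-46 µM) and NPC at 8 points (0.59 nM-46 µM); follow-ups used 11 points.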
# [5] = qHTS of pediatric cancer cell lines to identify multiple opportunities for drug repurposing: Primary screen for Saos-2 cells (AID 1347097); further: nearly all actives have a fitted effect of over 40% in size
# How it was run: as §1
# [6] = qHTS of pediatric cancer cell lines to identify multiple opportunities for drug repurposing: Primary screen for SK-N-SH cells (AID 1347098);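 further: DMSO served as neutral control and bortezomib at 2.3 µM as positive control; nearly all actives have a fitted effect of over 65% in size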
# How it was run: (§3)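 Cells (500-1,000/well) rested 5 h, then received compounds for 48 h; metabolically active cells were measured by CellTiter-Glo luminescence. Final concentrations spanned up to 46 µM (MIPE, 11-point) or 0.59 nM-46 µM (NPC, 8-point) in primary screens, 11-point in follow-ups.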
# [7] = qHTS of pediatric cancer cell lines to identify multiple opportunities for drug repurposing: Primary screen for NB1643 cells (AID 1347099); further: nearly all actives have a fitted effect of over 50% in size; further: potency means the concentration at half of the fitted maximal effect
# How it was run: as §1
# [8] = qHTS of pediatric cancer cell lines to identify multiple opportunities for drug repurposing: Primary screen for LAN-5 cells (AID 1347100)
# How it was run: as §2
# [9] = qHTS of pediatric cancer cell lines to identify multiple opportunities for drug repurposing: Primary screen for BT-12 cells (AID 1347101); further: nearly all actives have a fitted effect of over 25% in size; further: potency means the concentration at half of the fitted maximal effect
# How it was run: as §3
# [10] = qHTS of pediatric cancer cell lines to identify multiple opportunities for drug repurposing: Primary screen for Rh18 cells (AID 1347102); further: nearly all actives have a fitted effect of over 65% in size
# How it was run: as §2
Structure (SMILES),Potency [1],Potency [2],Potency [3],Potency [4],Potency [5],Potency [6],Potency [7],Potency [8],Potency [9],Potency [10]
CCN1CCN(C(=O)N[C@@H](C(=O)N[C@@H]2C(=O)N3[C@@H]2SC(C)(C)[C@H]3C(=O)O)c2ccccc2)C(=O)C1=O,inactive,inactive,inactive,inactive,inactive,inactive,inactive,inactive,inactive,inactive
O=C1Nc2cc(Cl)ccc2Oc2ccccc21,inactive,inactive,inactive,inactive,inactive,inactive,inactive,inactive,inactive,–
N#Cc1cc(NC(=O)C(=O)O)c(Cl)c(NC(=O)C(=O)O)c1,inactive,inactive,inactive,inactive,inactive,inactive,inactive,inactive,inactive,inactive
C/C(=C1\CCOC(=O)S1)N(C=O)Cc1cnc(C)nc1N,inactive,inactive,inactive,inactive,inactive,inactive,inactive,inactive,inactive,inactive
CN1C(CSCC(F)(F)F)Nc2cc(Cl)c(S(N)(=O)=O)cc2S1(=O)=O (configuration not stated),inactive,inactive,inactive,inactive,inactive,inactive,inactive,inactive,inactive,–
CCOC(=O)C(=O)CCc1ccccc1,inactive,inactive,inactive,inactive,inactive,inactive,inactive,inactive,inactive,–
CC(C)(C)C(O)/C=C/c1ccc2c(c1)OCO2 (configuration not stated),inactive,inactive,inactive,inactive,inactive,inactive,inactive,inactive,inactive,inactive
CNC(=O)c1cnn(-c2nc(N)c3ncn([C@@H]4O[C@H](CO)[C@@H](O)[C@H]4O)c3n2)c1,inactive,inactive,inactive,inactive,inactive,inactive,inactive,inactive,inactive,inactive
NS(=O)(=O)c1cc(C(=O)NN2C[C@H]3[C@H]4CCC(C4)[C@H]3C2)ccc1Cl,inactive,inactive,inactive,inactive,inactive,inactive,inactive,inactive,inactive,inactive
Cc1ccc(C(=O)Oc2ccc(C(O)CNC(C)(C)C)cc2OC(=O)c2ccc(C)cc2)cc1 (configuration not stated),1 nM (active),inactive,inactive,inactive,inactive,inactive,1 nM (active),inactive,6170 nM (active),–
O=C(O)C(=O)Nc1cccc(-c2nn[nH]n2)c1,inactive,inactive,inactive,inactive,inactive,inactive,inactive,inactive,inactive,inactive
COc1ccc2cc(C=O)ccc2c1,inactive,inactive,inactive,inactive,inactive,inactive,inactive,inactive,inactive,inactive
COC(=O)c1cc(Cl)ccc1OC,inactive,inactive,inactive,inactive,inactive,inactive,inactive,inactive,inactive,inactive
O=C(Oc1ccccc1)c1cccc(C(=O)Oc2ccccc2)c1,inactive,inactive,inactive,inactive,inactive,inactive,inactive,inactive,inactive,–
C1=CC2C3C=CC(C3)C2C1 (configuration not stated),inactive,inactive,inactive,inactive,inactive,inactive,inactive,inactive,inactive,inactive
CCCC(=O)OCOC(=O)C1=C(C)NC(C)=C(C(=O)OC)C1c1cccc(Cl)c1Cl (configuration not stated),inactive,inactive,inactive,inactive,inactive,inactive,inactive,inactive,inactive,inactive
CCC(=O)O[C@H]1[C@H](O[C@@H]2[C@@H](C)[C@H](O[C@H]3C[C@@](C)(OC)[C@@H](O)[C@H](C)O3)[C@@H](C)C(=O)O[C@H](CC)[C@@](C)(O)[C@H](O)[C@@H](C)C(=O)[C@H](C)C[C@@]2(C)O)O[C@H](C)C[C@@H]1N(C)C,inactive,inactive,inactive,inactive,inactive,inactive,inactive,inactive,inactive,inactive
OCc1cccnc1,inactive,inactive,inactive,inactive,inactive,inactive,inactive,inactive,inactive,inactive
Cn1c(=O)c2c(ncn2CC(=O)O)n(C)c1=O,inactive,inactive,inactive,inactive,inactive,inactive,inactive,inactive,inactive,–
CC(=O)O[C@@H]1CC2C3CCc4cc(OC(=O)c5ccccc5)ccc4C3CCC2(C)[C@H]1OC(C)=O (some centres not stated),inactive,inactive,inactive,inactive,inactive,inactive,inactive,inactive,inactive,inactive
CCCC(=O)O[C@]1(C(=O)COC(=O)CC)CC[C@H]2[C@@H]3CCC4=CC(=O)CC[C@]4(C)[C@H]3[C@@H](O)C[C@@]21C,inactive,inactive,inactive,inactive,inactive,inactive,inactive,inactive,inactive,inactive
CN(CC1(C)CCCO1)S(=O)(=O)c1ccc(Cl)c(S(N)(=O)=O)c1 (configuration not stated),inactive,inactive,inactive,inactive,inactive,inactive,inactive,inactive,inactive,inactive
CN1CCC(=C2c3ccccc3CCc3cccnc32)CC1,inactive,inactive,inactive,inactive,inactive,inactive,inactive,inactive,–,–
